Measurements published in PubChem BioAssay (Tox21).
Calls of active or inactive are those of the source. The call rests on the fitted dose curve; in most records, active means well fitted curve in the direction sought with a large enough effect in the repeat runs; inconclusive means weak or mixed curves; inactive means flat fitted curve, though single readings scatter.

Experiment: qHTS assay to test for compound auto fluorescence at 460 nm (blue) in HepG2 cells (AID 720687)
Conditions: autofluorescence 405/460 nm, 1 h; series mostly up to 91.3 µM; fluorescence, % of fluorescent control: at the top concentration
Text: U.S. Tox21 Program National Center for Advancing Translational Sciences [NCATS] NIH Chemical Genomics Center [NCGC] U.S. Environmental Protection Agency [EPA] National Institutes of Environmental Health Sciences [NIEHS] National Toxicology Program [NTP] U.S. Food and Drug Administration [FDA] Tox21 Assay Overview: Compound auto fluorescence often interferes with screening of the compound library against various biological targets and signaling pathways. Some of these compounds may have fluorophoric properties. Such properties may interfere with the assay outputs resulting in false positives and/or negatives. To decrease such complications and ensure the compound activities are relevant in terms of biological response, the Tox21 10K compound library was screened for auto fluorescence. From the fluorophores used as reporter signals in our screening assays, the auto fluorescence equivalencies of compounds against three fluorophores have been evaluated: Triamterene, Fluorescein and Rose Bengal sodium for blue, green and red fluorescence, respectively. The fluorescence intensities were measured using Excitation/Emission wavelengths at 405/460nm, 485/535nm and 540/590nm for blue, green and red labels, respectively. This assay includes the blue fluorescence data.
Tox21 Assay Protocol Summary: 2,000 HepG2 cells in 5 uL of culture medium (MEM containing 10% FBS) per well were dispensed into black wall/clear bottom 1536-well plates using a Multidrop Combi Dispenser (ThermoFisher Scientific, Waltham, MA). The assay plates were incubated overnight at 37 C to allow cell attachment to the well bottom, followed by the transfer of 23 nL compound or DMSO vehicle by a pintool work station (Kalypsys , San Diego, CA). After the assay plates were incubated for 1 hr at 37 C and 5% CO2, fluorescence intensities in the assay plates were measured by an Envision (PerkinElmer, Shelton, CT) plate reader using three labels for measuring blue, green and red fluorescence at […] 460, 535 and 590 nm respectively.
On the % scale 0 is the no-effect control and ±100 the full control effect.

Structure (SMILES)	fluorescence, % of fluorescent control	Potency
Cc1cc(C)cc(N)c1	-0.175% [at 95.7 µM] (inactive)	
Cc1ccc(CO)cc1	0.0448% [at 95.7 µM] (inactive)	
Cc1cscn1	-0.0008% (inactive)	
CC(=O)OCC[N+](C)(C)C	-0.067% [at 46 µM] (inactive)	
O=[N+]([O-])c1ccc(O/N=C/c2cc(Br)c(O)c(Br)c2)c([N+](=O)[O-])c1	-0.188% (inactive)	
C=CC(C)(CCC=C(C)C)OC(=O)CC(C)C (stereo not given)	-0.0676% (inactive)	
C=CCc1ccccc1OCC(O)CNC(C)C (stereo not given)	-0.0265% [at 46 µM] (inactive)	
CCC(C)COC(=O)CC(C)C (stereo not given)	-0.0335% (inactive)	
CO/N=C(/C(=O)N[C@@H]1C(=O)N2C(C(=O)O)=C(COC(N)=O)CS[C@H]12)c1ccco1		inactive
O=c1c(O)c(-c2ccc(O)cc2)oc2cc(O)cc(O)c12		inactive
CC(C)c1nc(CN(C)C(=O)N[C@H](C(=O)N[C@@H](Cc2ccccc2)C[C@H](O)[C@H](Cc2ccccc2)NC(=O)OCc2cncs2)C(C)C)cs1		inactive
CCCCCCCC/C=C\CCCCCCCCO	0.0146% (inactive)	
O=c1cc(-c2ccccc2)oc2ccc3ccccc3c12	0.0972% (inactive)	
CC(CO)CO	-0.0006% [at 95.7 µM] (inactive)	
CN1C(=O)N(c2ccccc2Br)Cc2cnc(Nc3ccc4c(c3)OCC(CO)O4)nc21 (stereo not given)	-0.0245% (inactive)	
CC1(CN2CCC(n3c(=O)[nH]c4ccccc43)CC2)OCc2ccccc2-n2cccc21 (stereo not given)	0.0592% [at 46 µM] (inactive)	
CC1(C)[C@H](C(=O)O)N2C(=O)C[C@H]2S1(=O)=O	-0.0548% [at 46 µM] (inactive)	
CCCCCCCCN	-0.0631% (inactive)	
C=CC(=O)[O-].C=CC(=O)[O-].[Zn+2]	-0.0081% (inactive)	
CN1C[C@H](C(=O)N[C@]2(C)O[C@@]3(O)[C@@H]4CCCN4C(=O)[C@H](Cc4ccccc4)N3C2=O)C[C@@H]2c3cccc4[nH]cc(c34)C[C@H]21	0.979% [at 46 µM] (inactive)	

Structure (SMILES)	fluorescence, % of fluorescent control	Potency
C1COC1	0.002% (inactive)	
O=c1cc(-c2ccccc2)oc2cc(O)cc(O)c12	-0.24% (inactive)	
COc1ccccc1Oc1c(NS(=O)(=O)c2ccc(C(C)(C)C)cc2)nc(-c2ncccn2)nc1OCCO	0.187% [at 46 µM] (inactive)	
OCCOCC#CCOCCO	0.0673% (inactive)	
CC(=O)Nc1ccc(C)cc1C	-0.008% (inactive)	
CC1=C(CC=O)C(C)(C)CCC1	-0.126% (inactive)	
CC(=O)OCC(=O)NCCCOc1cccc(CN2CCCCC2)c1		inactive
CCCCCCC(C)(C)C(=O)O	-0.0858% (inactive)	
Oc1c(I)cc(I)c2cccnc12	-0.135% [at 46 µM] (inactive)	
CN(C)CCN1C(=O)c2ccccc2N(C)c2ccccc21	-0.0763% [at 46 µM] (inactive)	
CCCCCCCCCCC(=O)O	-0.0683% [at 95.7 µM] (inactive)	
C/C=C/C=C/C=O	0.343% (inactive)	
Cc1cc2c(OCC(CNC(C)(C)C)OC(=O)c3ccccc3)cccc2[nH]1 (stereo not given)	0.671% [at 46 µM] (inactive)	
CC(C)=CCC1C(=O)N(c2ccccc2)N(c2ccccc2)C1=O	-0.0544% [at 46 µM] (inactive)	
CCCC(=O)C(=O)O	0.0084% (inactive)	
c1ccc(C[n+]2cccc3ccccc32)cc1	1.11% (inactive)	
Brc1cc(Br)c(Oc2cc(Br)c(Br)cc2Br)cc1Br	-0.0414% [at 46 µM] (inactive)	
N#CCc1ccc(Cl)cc1Cl	0.0417% (inactive)	
CN(C)CCC=C1c2ccccc2C=Cc2ccccc21	-0.0488% [at 46 µM] (inactive)	
O=C1Cc2ccccc2N1c1c(Cl)cccc1Cl	-0.161% (inactive)	
